The results in this text go back to PubChem BioAssay (NCI).

Each structure is given as a SMILES string. Compounds without any hit were thinned out: in the full panel of roughly 83,000, 20% have a hit.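 A percent growth of 40 corresponds to 60% growth inhibition; 0 means no net growth; -100 means all cells died. Active threshold: below 10.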 Values without a mark were called inactive. Calls of active or inactive are those of the source.

The test system of the assay is NCI/ADR-RES ovarian. Nature of the assay: NCI-60 one-dose screen, 48 h (100 = growth as untreated, 0 = no growth, -100 = all killed). The following applies: 10 µM unless noted.
Consider `CCN1C(=O)N(CC)C2C1NN=c1s/c(=C\c3cc4ccccc4[nH]3)c(=O)n12` (centres undefined), for which the growth was 3.61% (active).
In the case of `CCN(CC)CCCNCc1cc(-c2ccccc2)nc2cc(Cl)ccc12` it was 23.2%; in that of `CC[C@H](CC[C@@H](C)[C@H]1CC[C@H]2[C@@H]3CC[C@@H]4CC(=O)/C(=C\c5ccncc5)C[C@]4(C)[C@H]3CC[C@]12C)C(C)C`, 104%; in that of `CCN(CC)c1ccc(/C=N\NC(=O)c2cccc(Nc3ccnc(C(F)(F)F)c3)c2)c(O)c1`, 29.4%.
`Cc1cscc(C)c1=S`: the growth was 71.1%.
Under `COC(=O)/C=C1/SC(=Nc2cccc(Cl)c2)N(CCc2c[nH]c3ccc(O)cc23)C1=O` stands 18.4%.
For the molecule `O=C(CCCCCCCCC(=O)N/N=C\c1cc(Cl)ccc1O)N/N=C\c1cc(Cl)ccc1O`, the growth is 17.4%.
Under `COc1ccc(/C=C/C(=O)c2cc3c(N)c(C(=O)Nc4ccc(OC)cc4)sc3nc2C)cc1` stands 6.34% (active).
For `CCCCCCOC(=O)CC1=C(C)/C(=C/c2[nH]c(-c3ccc[nH]3)cc2OC)N=C1C`, the growth was -49.4% (active).
In the case of `Cc1ccc(O)c(NC(=O)c2ccc(CNc3ccnc(C(F)(F)F)c3)cc2)c1` it was 50.3%; in that of `O=C1/C(=C/c2ccc(Br)cc2)COc2ccc(O)c(O)c21`, 3.52% (active).
In the case of `O=C(/C=C/C12c3ccccc3C(c3ccccc31)C1C(=O)NC(=O)C12)c1ccc(F)cc1` (centres undefined) it was 5.4% (active).
With `Cc1ccc(C)c2c1C(O)(C#Cc1ccccc1)c1ccccc1C2(O)C#Cc1ccccc1` (centres undefined), the growth is 71.1%.
In the case of `C(/C=C/c1ccccc1)=Nc1ccc(CCc2ccc(N=C/C=C/c3ccccc3)cc2)cc1` it was 80.9%.
`O=C(Cn1nnc2ccccc21)Nc1ccc(-c2nc3ccccc3s2)cc1`: the growth was 96.2%.
For `CCCCCCCC/C=C\CCCCCCCCOc1ccc(CC(=O)NCC[N+](C)(C)C)cc1`, the growth is 94.4%.
`COc1cc(/C=C2\CN(S(=O)(=O)c3ccc(C)cc3)C/C(=C\c3cc(CN4CCCCC4)c(O)c(OC)c3)C2=O)cc(CN2CCCCC2)c1O`: the growth is -47.2% (active).
Under `Cc1ncc(C(=O)Nc2ccc(CN3CCN(C)CC3)c(C(F)(F)F)c2)cc1C#Cc1cnc(N)c2ccncc12` stands -25.1% (active); under `COc1cc(C2=NN(C(C)=O)C(c3ccc(N(C)C)cc3)C2)cc(OC)c1OC` (centres undefined), 99.2%; under `COC1=CC(c2ccc[nH]2)=N/C1=C\c1[nH]c(C)c(CC(=O)OCc2ccccc2)c1C`, 1.3% (active).
For `CCOC(=O)CSc1nc2sc3c(c2c(=O)n1-c1ccc([N+](=O)[O-])cc1)CCCCC3`, the growth was 84.3%.
In the case of `CN(C)c1ccc(C(=NO)c2ccc(N(C)C)cc2)cc1` it was 13.4%; in that of `Cc1ccc(C(=O)c2ccc(CC(=O)N/N=C/c3ccc(O)cc3O)n2C)cc1`, 34.6%; in that of `N#C/C(=C\c1ccc(Br)cc1)c1cc2ccccc2[nH]1`, 98.7%.
In the case of `COc1ccc(-c2cn(-c3ccc(Cl)cc3)c(SCC(=O)c3ccc([N+](=O)[O-])cc3)n2)cc1` it was 79.5%; in that of `COc1ccc(Cc2nnc(Nc3nc4ccccc4s3)s2)cc1`, 95.7%.
With `CCOC(=O)c1ccc2c(c1)c1c(C)c3ccncc3c(C)c1n2C`, the growth was -12.5% (active).
With `Cc1nc2sc(C(=O)Nc3cccc(Cl)c3)c(N)c2cc1C(O)c1ccccc1` (centres undefined), the growth is 5.21% (active).
As to `COc1ccc(C2CC(c3ccc(Nc4nc(Nc5ccc(F)cc5)nc(Nc5ccc(F)cc5)n4)cc3)=NN2C(C)=O)cc1` (centres undefined), the growth is 80.5%.
Under `N#Cc1c(NC(=O)c2cccs2)[n+]([O-])c2ccc(Cl)cc2[n+]1[O-]` stands 99.2%; under `CC(C)(C)c1cc(C=Nc2cccc(C(F)(F)F)c2)c(O)c(C(C)(C)C)c1`, 99.9%.
Under `N=c1sc(Cc2cc(Cl)ccc2Cl)cn1CC(=O)c1ccccc1` stands 36%; under `COc1ccc(Nc2ncc(C(N)=O)c(NCCCNC(=O)C3CCC3)n2)cc1`, 100%; under `Cc1nn(-c2ccccc2)c(/N=C/N(C)C)c1/C=C/C(=O)c1ccc(Cl)cc1`, 86.9%.
As for `COc1ccc2cc(-c3ccc(-c4ccc(C(=N)N)s4)s3)ccc2c1`, the growth was -43% (active).
Under `O=C1c2cccnc2C(=O)c2c1c(C(=O)OCCCN1CCCCC1)c1ccccn21` stands -13.3% (active); under `O[C@@H](c1cc(C(F)(F)F)nc2c(C(F)(F)F)cccc12)[C@H]1CCCCN1`, 61.9%; under `Cc1[nH]c(/C=C/C(=O)c2ccc(C(F)(F)F)c(F)c2)c(C)c1C(=O)NCC(C)C`, 98.9%.
In the case of `CCCCCCCCn1ccc2cc(NC(=O)Cn3cc(CN4CCCCCC4)nn3)ccc21` it was 55.1%.
